EBV LMP1 NFkB = Epstein-Barr LMP1 NF-kappaB reporter inhibition; inhibition, % at 12.5 µM; AID 504558; LMP1-induced NF-kappaB luciferase reporter cells, luminescence; hit rate 0.69% among 350,000; in the data active = inhibition above about 41%;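 note: 0% = neutral control wells and 100% = reference inhibitor control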
HIV Env fusion = inhibitors of HIV Env-mediated cell fusion; HeLa-JRFL Env/CEM21 cell fusion, luciferase; inhibition, % at 12.3 µM; hit rate 1.1% among 360,000; AID 651610;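 active = mean replicate inhibition score of at least 50 and every replicate individually at or above 50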;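 note: 0% = plate neutral controls and 100% = maraviroc near 300 nM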
PAX8 inh HTS = lowers PAX8-driven luciferase in RMG-I cells; RMG-I TPO-luciferase reporter, SteadyGlo, 24 h; inhibition, % at 12.6 µM; hit rate 1.2% among 360,000; AID 652154;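 active = mean replicate inhibition at least 60% with every replicate also reaching 60%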;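 note: luciferase light reporting Pax8 driven TPO promoter activity; plate controls were median of neutral control wells for no effect and mitoxantrone controls for full effect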
Shn3 inh set2 = reduces Shn3 3'UTR luciferase signal in osteoblasts. inhibition, % at 12.5 µM. hit rate 0.52% among 360,000. Clone20 osteoblast Shn3 3'UTR firefly luciferase, 24 h;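 active = mean inhibition of at least 75% with every replicate also reaching 75%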;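 note: 0% = median of neutral control wells and 100% = pilot-screen positive control compound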
Glyco luc inh = blocks N-linked glycosylation in D54 reporter cells. D54 ERlucT glycosylation luciferase reporter, 24 h; percent of 100 nM tunicamycin response. reporter increase, % at 12.5 µM. hit rate 0.23% among 360,000. AID 588692;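 active = mean luciferase reporter signal, scaled so untreated is 0 and the glycosylation-blocking control 100, at or above a set limit in every replicate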;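 note: luciferase carries N-glycosylation sites so blocking glycosylation raises the light; 0% = median of neutral control wells and 100% = median of 100 nM tunicamycin wells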
NSD2 inh = NSD2 (human) methyltransferase inhibition; O96028; NSD2 peptide methylation, AlphaScreen, 120 min; inhibition, % at 12.5 µM; hit rate 0.54% among 310,000; AID 743445; in the data active = inhibition above about 50%
Target sequence (O96028 whole entry, looked up): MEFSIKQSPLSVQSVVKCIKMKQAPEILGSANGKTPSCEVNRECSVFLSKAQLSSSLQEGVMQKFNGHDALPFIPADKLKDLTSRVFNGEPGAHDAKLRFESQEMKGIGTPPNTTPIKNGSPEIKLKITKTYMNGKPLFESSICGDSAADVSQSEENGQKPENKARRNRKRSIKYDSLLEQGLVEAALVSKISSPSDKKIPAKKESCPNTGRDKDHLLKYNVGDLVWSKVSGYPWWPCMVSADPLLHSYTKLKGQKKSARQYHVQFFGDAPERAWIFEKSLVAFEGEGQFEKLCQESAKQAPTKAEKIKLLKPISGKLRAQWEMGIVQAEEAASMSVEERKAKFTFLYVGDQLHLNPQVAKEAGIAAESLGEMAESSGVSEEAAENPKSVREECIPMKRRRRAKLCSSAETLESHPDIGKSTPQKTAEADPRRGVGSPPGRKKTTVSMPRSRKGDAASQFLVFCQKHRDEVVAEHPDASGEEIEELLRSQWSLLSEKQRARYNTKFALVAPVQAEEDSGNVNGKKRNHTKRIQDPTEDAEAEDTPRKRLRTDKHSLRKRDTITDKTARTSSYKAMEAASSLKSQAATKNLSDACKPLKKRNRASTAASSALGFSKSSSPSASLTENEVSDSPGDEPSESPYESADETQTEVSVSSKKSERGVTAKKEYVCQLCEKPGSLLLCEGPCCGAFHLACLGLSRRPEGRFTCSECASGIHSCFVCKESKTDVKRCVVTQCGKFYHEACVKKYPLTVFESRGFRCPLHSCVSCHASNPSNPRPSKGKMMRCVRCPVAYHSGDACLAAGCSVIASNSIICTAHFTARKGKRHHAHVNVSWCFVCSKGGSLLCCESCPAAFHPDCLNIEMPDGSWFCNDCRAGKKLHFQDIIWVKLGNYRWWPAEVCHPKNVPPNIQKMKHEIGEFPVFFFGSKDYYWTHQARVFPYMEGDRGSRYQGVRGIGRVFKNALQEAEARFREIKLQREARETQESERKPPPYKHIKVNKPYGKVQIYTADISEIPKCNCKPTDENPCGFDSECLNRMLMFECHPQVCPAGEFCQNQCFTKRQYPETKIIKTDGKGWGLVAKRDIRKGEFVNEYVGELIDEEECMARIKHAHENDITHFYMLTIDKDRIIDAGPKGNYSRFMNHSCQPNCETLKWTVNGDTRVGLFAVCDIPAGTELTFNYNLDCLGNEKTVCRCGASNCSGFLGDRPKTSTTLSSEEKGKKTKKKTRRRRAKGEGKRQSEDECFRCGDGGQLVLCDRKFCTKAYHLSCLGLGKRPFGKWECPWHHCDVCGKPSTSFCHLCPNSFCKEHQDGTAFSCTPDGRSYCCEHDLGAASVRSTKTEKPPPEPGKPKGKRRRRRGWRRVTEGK
* marks the source's active call; other numbers are inactive results; ! = not active in a repeat; [ ] = remark or other dose. Rows were chosen to be rich in hits. Some 2.8% of all compounds tested hit in one or more screens of this group.

Results for Clc1ccc(-c2noc(CSc3nnc(-c4ccncc4)n3-c3ccccc3)n2)cc1 ?
EBV LMP1 NFkB: 14; HIV Env fusion: 94*; Shn3 inh set2: 56; Glyco luc inh: -6; NSD2 inh: 1

How did CCOc1cc(C(=O)Nc2ccc(N3CCOCC3)cc2)cc(Br)c1OC do in these assays?
EBV LMP1 NFkB: -23; HIV Env fusion: 3; PAX8 inh HTS: 9; Shn3 inh set2: 5; Glyco luc inh: 32*; NSD2 inh: 4

Results for CCCCCn1c(C(C)NC(=O)CCC)nc2ccccc21 (stereo not drawn) ?
EBV LMP1 NFkB: -5; HIV Env fusion: 74*; PAX8 inh HTS: -2; Shn3 inh set2: 7; Glyco luc inh: 0

What do the screens show for `CCc1cc(C(=O)Nc2ncccc2O)sc1C`?
EBV LMP1 NFkB: 47*; HIV Env fusion: 1; PAX8 inh HTS: -7; Shn3 inh set2: -15; Glyco luc inh: -18; NSD2 inh: 0

Results for CCCCn1nc2cc(C(=O)NCc3cc(C(F)(F)F)cc(C(F)(F)F)c3)ccc2c1OC ?
EBV LMP1 NFkB: 12; HIV Env fusion: 63*; PAX8 inh HTS: 5; Shn3 inh set2: 7; Glyco luc inh: 3

How did C[C@@H]1CN([C@H](C)CO)C(=O)Cc2cc(NC(=O)CCCCCC(=O)Nc3ccccc3N)ccc2O[C@@H]1CN(C)Cc1ccc(C(F)(F)F)cc1 do in these assays?
HIV Env fusion: 44[16.7 µM]; PAX8 inh HTS: 69*

How did C[C@H]1CN([C@@H](C)CO)S(=O)(=O)c2ccc(C#Cc3ccccc3F)cc2O[C@H]1CN(C)C do in these assays?
HIV Env fusion: -10[16.7 µM]

How did COc1cccc(S(=O)(=O)N2CCCCN3[C@@H](CO)[C@@H](c4ccc(C#CCC(C)C)cc4)[C@@H]3C2)c1 do in these assays?
PAX8 inh HTS: 86*

What do the screens show for `Cc1noc(C)c1NC(=O)N(C)C[C@@H]1Oc2ncc(C#CC3CCCCC3)cc2C(=O)N([C@@H](C)CO)C[C@@H]1C`?
HIV Env fusion: 9[16.7 µM]

Results for COc1ccc(NC(=O)N(C)C[C@@H]2Oc3c(NS(=O)(=O)c4ccc(OC)cc4)cccc3C(=O)N([C@@H](C)CO)C[C@H]2C)cc1 ?
HIV Env fusion: -29[16.7 µM]; PAX8 inh HTS: -13

Results for O=[N+]([O-])c1cc(/C=N\O)ccc1Oc1ccc(F)cc1 ?
EBV LMP1 NFkB: 65*; HIV Env fusion: -15; PAX8 inh HTS: -24; Shn3 inh set2: -18; Glyco luc inh: -2

What do the screens show for `COc1ccc(N2C(=O)CC(Sc3nnnn3-c3ccc(F)cc3)C2=O)cc1` (stereo not drawn)?
EBV LMP1 NFkB: 6; HIV Env fusion: 11; PAX8 inh HTS: 95*; Shn3 inh set2: 73; Glyco luc inh: -1; NSD2 inh: 0

How did Cc1ccc(NC(=O)c2ccc3c(c2)OCCO3)nc1 do in these assays?
EBV LMP1 NFkB: 50*; HIV Env fusion: -10; PAX8 inh HTS: -9; Shn3 inh set2: 23; Glyco luc inh: -19; NSD2 inh: -1

Results for CN(C)c1ccc(O)c2c1CC1CC3C(N(C)C)C(=O)C(C(N)=O)=C(O)[C@@]3(O)C(=O)C1=C2O (stereo partly drawn) ?
EBV LMP1 NFkB: 5; HIV Env fusion: 34; PAX8 inh HTS: 15; Shn3 inh set2: 20; Glyco luc inh: -3

Results for COc1ccc(OC)c(/C=C/C(=O)OCC(=O)N2CCCC2)c1 ?
EBV LMP1 NFkB: -4; PAX8 inh HTS: 5; Shn3 inh set2: 9; Glyco luc inh: 1; NSD2 inh: -1

What do the screens show for `C[C@@H]1CN([C@@H](C)CO)C(=O)c2cc(N(C)C)ccc2O[C@@H]1CN(C)Cc1ccc(C(F)(F)F)cc1`?
HIV Env fusion: 18[16.7 µM]; PAX8 inh HTS: 19

What do the screens show for `CNC[C@H]1Oc2ccc(NC(=O)C3CCCCC3)cc2C(=O)N([C@@H](C)CO)C[C@@H]1C`?
HIV Env fusion: 10[16.7 µM]; PAX8 inh HTS: -1

How did C[C@@H]1CN([C@@H](C)CO)C(=O)c2cc(N(C)C)ccc2O[C@H]1CN(C)C(=O)Nc1ccc2c(c1)OCO2 do in these assays?
HIV Env fusion: -3[16.7 µM]; PAX8 inh HTS: -14

What do the screens show for `Cc1nnc(N/N=C/c2cc(C)n(-c3ccc(F)cc3)c2C)n1N`?
EBV LMP1 NFkB: -3; PAX8 inh HTS: 120*; Shn3 inh set2: -4; Glyco luc inh: 8; NSD2 inh: 16

Results for COc1ccc2[nH]c(C)c(CCN(Cc3cccs3)C(=S)Nc3ccc(F)cc3)c2c1 ?
EBV LMP1 NFkB: 2; Shn3 inh set2: 86*; Glyco luc inh: -2

How did CCOC(=O)CC1(CC)Oc2ccccc2N1S(=O)(=O)c1ccc(C)cc1 (stereo not drawn) do in these assays?
HIV Env fusion: 64*; PAX8 inh HTS: 10

What do the screens show for `CCc1ccccc1NC(=O)Cn1nnc(C(=O)NCc2cccs2)c1N`?
EBV LMP1 NFkB: 7; HIV Env fusion: -16; PAX8 inh HTS: 28; Shn3 inh set2: -27; Glyco luc inh: inconclusive; NSD2 inh: -7

How did CO[C@H]1CN(C)C(=O)c2ccc(NC(=O)C3CC3)cc2OC[C@@H](C)N(CCc2ccccc2)C[C@H]1C do in these assays?
HIV Env fusion: -8[16.7 µM]; PAX8 inh HTS: 0

What do the screens show for `CCOc1ncccc1C(=O)Nc1cc2c(cc1Br)OCCO2`?
EBV LMP1 NFkB: -12; PAX8 inh HTS: -55; Shn3 inh set2: -17; Glyco luc inh: 41*; NSD2 inh: 0

Results for C[C@@H]1CN([C@H](C)CO)C(=O)c2cc(NC(=O)Cn3cnnn3)ccc2O[C@@H]1CN(C)S(C)(=O)=O ?
HIV Env fusion: -18[16.7 µM]

What do the screens show for `COC(=O)C[C@H]1CC[C@@H]2[C@@H](COc3ccc(NC(=O)c4ccccc4F)cc3C(=O)N2C)O1`?
HIV Env fusion: -4[16.7 µM]; PAX8 inh HTS: -6

What do the screens show for `Cc1ccc(C)c(N2C(=O)CC(Cc3ccccc3)C2=O)c1` (stereo not drawn)?
EBV LMP1 NFkB: 75*; HIV Env fusion: 0; PAX8 inh HTS: -2; Shn3 inh set2: 13; Glyco luc inh: 0; NSD2 inh: -1

Results for CC1=C(C)C(=O)N(c2ccccn2)C1=O ?
EBV LMP1 NFkB: -2; Shn3 inh set2: 8; Glyco luc inh: 4; NSD2 inh: -1

What do the screens show for `CCOC(=O)CNC(=O)CSc1nnc(NC(=O)c2ccc(C)cc2)s1`?
EBV LMP1 NFkB: 55*; HIV Env fusion: 19; PAX8 inh HTS: 20; Shn3 inh set2: 34; Glyco luc inh: -17; NSD2 inh: 0

How did CN(C)c1ccc(O)c2c1CC1CC3[C@@H](N(C)C)C(=O)C(C(N)=O)C(=O)[C@]3(O)C(=O)C1C2=O (stereo partly drawn) do in these assays?
EBV LMP1 NFkB: 12; HIV Env fusion: 87*; PAX8 inh HTS: 35; Shn3 inh set2: 29; Glyco luc inh: 1

Assay outcomes from PubChem.
